These results are taken from PubChem BioAssay (Tox21).

SMILES strings stand for the structures. Values without a mark were called inactive. Inconclusive results are not listed. Activity calls are given as the source filed them. Unless noted, calls follow the shape of the dose curve; as a rule, active = well fitted curve in the direction sought with a large enough effect in the repeat runs; inconclusive = weak or mixed curves; inactive = no such curve, though single readings can be large; an effect the other way counts as inactive or inconclusive.

In assay [1] the target is Acetylcholinesterase (Homo sapiens) (UniProt P22303). The experiment in a line: Acetylcholinesterase (AChE) small molecule antagonists: enzyme-based qHTS assay (AID 1347397; calls by dose curve; also: % is scaled to controls: 0 for no effect and ±100 for the full control effect; nearly all actives have a fitted effect of over 55% in size). To be noted: Potency: AChE enzyme activity inhibition; outcome: AChE enzyme activity inhibition. The method, boiled down: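 Recombinant human AChE (50 mU/mL) preincubated with compound 30 min at room temperature; acetylthiocholine plus DTNB then added, and thiocholine formation read colorimetrically after 10 min at room temperature. DMSO served as vehicle control.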

For assay [2] the target is unchanged. The experiment in a line: Acetylcholinesterase (AChE) small molecule antagonists: enzyme-based qHTS assay with human liver microsomes (AID 1347399; calls by dose curve; also: % is scaled to controls: 0 for no effect and ±100 for the full control effect; nearly all actives have a fitted effect of over 60% in size). To be noted: Potency: qHTS inhibition; outcome: qHTS inhibition. The procedure, abridged:
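Recombinant human AChE (50 mU/mL in the enzyme mix) and human liver microsomes (0.25 mg/mL final) were preincubated with compound and NADPH (0.25 mg/mL final) for 30 min at 37 C. Acetylthiocholine/DTNB was then added; thiocholine was read colorimetrically after 10 min at room temperature.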

In assay [3] the target is Aryl hydrocarbon receptor (Homo sapiens) (UniProt P35869). The experiment in a line: qHTS assay to identify small molecule that activate the aryl hydrocarbon receptor (AhR) signaling pathway (AID 743085).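 Also: HG2L7.5c1 human HepG2 liver cells with stably integrated DRE-driven firefly reporter; series mostly up to about 70 µM; % is scaled to controls: 0 for no effect and ±100 for the full control effect; nearly all actives have a fitted effect of over 15% in size.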 The method, boiled down: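 Cell line HG2L7.5c1 (human hepatoma, 20× DRE-luc). Plated, 5 h 37C, compound/DMSO added, 24 h 37C. CellTiter-Fluor 30 min 37C → fluorescence; then ONE-Glo 30 min RT → luminescence.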

Assay [4] concerns the target Acetylcholinesterase (Homo sapiens) (UniProt P22303). The experiment in a line: Acetylcholinesterase (AChE) small molecule antagonists: fluorescence cell-based qHTS assay (AID 1347398; calls by dose curve; also: % is scaled to controls: 0 for no effect and ±100 for the full control effect; nearly all actives have a fitted effect of over 50% in size). To be noted: Potency: AChE activity; outcome: AChE activity. The method, boiled down: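 SH-SY5Y cells (2000/well), attached overnight, incubated with compound 30 min at 37 C. Acetylthiocholine plus Thiolite Green then added for 40 min at room temperature. Thiocholine fluorescence (Ex/Em 490/520 nm) reports cellular AChE activity.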

The nature of assay [5]: qHTS assay for small molecule agonists of the p53 signaling pathway (AID 651631; calls by dose curve; also: % is scaled to controls: 0 for no effect and ±100 for the full control effect; nearly all actives have a fitted effect of over 15% in size). The procedure, abridged: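 Read-out is beta-lactamase FRET fluorescence measured 2 h after substrate addition at room temperature, in HCT-116 cells with a p53 response element-driven reporter exposed to compounds for 16 h at 37 °C.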
Assay [6] in a line: qHTS assay for small molecules that induce genotoxicity in human embryonic kidney cells expressing luciferase-tagged ATAD5 (AID 651632). Also: % is scaled to controls: 0 for no effect and ±100 for the full control effect; nearly all actives have a fitted effect of over 15% in size. The procedure, abridged: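 ATAD5-luc HEK293T, 2,000 cells/well; cpd or DMSO pin-transferred; 16 hr, 37C/5% CO2; Amplite 30 min RT; luminescence.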
Assay [7] in a line: qHTS assay for small molecule agonists of the p53 signaling pathway - cell viability (AID 651633; calls by dose curve;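 also: p53RE-bla HCT reporter cells with a stable beta-lactamase p53 reporter; series mostly up to about 83 µM; % is scaled to controls: 0 for no effect and ±100 for the full control effect; nearly all actives have a fitted effect of over 30% in size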). The procedure, abridged:
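p53RE-bla cells were treated with compound for 16 hours at 37 C. Cytotoxicity was then measured as CellTiter-Glo luminescence after 30 min at room temperature.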

The nature of assay [8]: qHTS assay for small molecules that induce genotoxicity in human embryonic kidney cells expressing luciferase-tagged ATAD5 - cell viability (AID 651634; calls by dose curve; also: % is scaled to controls: 0 for no effect and ±100 for the full control effect; nearly all actives have a fitted effect of over 25% in size). The method, boiled down: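 Fluorescence from CellTiter-Fluor, reporting protease activity within live cells, served as the viability read-out. HEK293T cells carrying luciferase-tagged ATAD5 had been treated with compound for 15.5 hr at 37C.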

Assay [9] in a line: qHTS assay for small molecule disruptors of the mitochondrial membrane potential - cell viability (AID 720634; calls by dose curve;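 also: human HepG2 liver cancer cells; series mostly up to about 83 µM; % is scaled to controls: 0 for no effect and ±100 for the full control effect; nearly all actives have a fitted effect of over 20% in size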). The method, boiled down:
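Cells: HepG2, 2,000/well, attached overnight. Compound 1 hr, 37 C/5% CO2. +m-MPI dye, +CellTiter-Glo 30 min RT. Readout: luminescence (ATP).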

A short description of assay [10]: qHTS assay for small molecule disruptors of the mitochondrial membrane potential (AID 720635). Also: % is scaled to controls: 0 for no effect and ±100 for the full control effect. The procedure, abridged: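 HepG2 cells exposed to compound 1 hr at 37C, then Mito-MPS dye 30 min. Ratio read of aggregate (540/590 nm) versus monomer (490/535 nm) fluorescence.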
Assay [11] in a line: qHTS assay to test for compound auto fluorescence at 590 nm (red) in HepG2 cells (AID 720674). Also: % is scaled to controls: 0 for no effect and ±100 for the full control effect. The method, boiled down:
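Seeding: 2,000 HepG2 cells/well, MEM/10% FBS, overnight 37 C. Dosing: compound vs DMSO. Incubation: 1 hr, 37 C, 5% CO2. Read: fluorescence 540 ex/590 em, Rose Bengal sodium as red reference.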

Assay [12] in a line: qHTS assay to test for compound auto fluorescence at 535 nm (green) in HepG2 cells (AID 720675). Also: % is scaled to controls: 0 for no effect and ±100 for the full control effect.
Assay [13] in a line: qHTS assay to test for compound auto fluorescence at 460 nm (blue) in HEK293 cells (AID 720678). Also: % is scaled to controls: 0 for no effect and ±100 for the full control effect. The procedure, abridged:
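Blue-channel (Ex/Em 405/460 nm) intensity measured in HEK293 cultures after overnight compound exposure at 37C; signal expressed relative to triamterene. Cells plated 2,000 per well in 10% dialyzed FBS medium and allowed 4-5 hr to attach.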

Assay [14] is described as follows: qHTS assay to test for compound auto fluorescence at 590 nm (red) in HEK293 cells (AID 720679). Also: % is scaled to controls: 0 for no effect and ±100 for the full control effect. The procedure, abridged:
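Red-channel autofluorescence (Ex/Em 540/590 nm; Rose Bengal sodium reference) was measured after overnight 37C, 5% CO2 exposure of attached HEK293 cells, 2,000 per well in medium with 10% dialyzed FBS.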

A short description of assay [15]: qHTS assay to test for compound auto fluorescence at 535 nm (green) in HEK293 cells (AID 720680). Also: % is scaled to controls: 0 for no effect and ±100 for the full control effect.
The nature of assay [16]: qHTS assay to test for compound auto fluorescence at 460 nm (blue) in HEK293 cell free culture (AID 720681). Also: % is scaled to controls: 0 for no effect and ±100 for the full control effect. The method, boiled down:
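Compounds were added to cell-free DMEM with 10% FBS and fluorescence read directly. The blue channel used 405 nm excitation and 460 nm emission, with triamterene as the reference fluorophore.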

Assay [17] in a line: qHTS assay to test for compound auto fluorescence at 535 nm (green) in HEK293 cell free culture (AID 720682). Also: % is scaled to controls: 0 for no effect and ±100 for the full control effect. The method, boiled down: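 Fluorescein serves as the green reference fluorophore; each compound's intrinsic emission at 535 nm (excitation 485 nm) is reported as an equivalent amount of that dye, measured in serum-containing DMEM without cells.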
Assay [18] can be described thus: qHTS assay to test for compound auto fluorescence at 590 nm (red) in HEK293 cell free culture (AID 720683). Also: % is scaled to controls: 0 for no effect and ±100 for the full control effect. The procedure, abridged: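 Cell-free wells of DMEM with 10% FBS received compound, and intrinsic fluorescence was read at excitation/emission 540/590 nm. Values expressed as equivalence to Rose Bengal sodium.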
The nature of assay [19]: qHTS assay to test for compound auto fluorescence at 590 nm (red) in HepG2 cell free culture (AID 720684). Also: % is scaled to controls: 0 for no effect and ±100 for the full control effect. The procedure, abridged:
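Compound was pinned into wells holding MEM with 10% FBS and no cells, and red fluorescence was read at Ex/Em 540/590 nm. Signal is expressed as auto fluorescence equivalency relative to Rose Bengal sodium.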

Assay [20] in a line: qHTS assay to test for compound auto fluorescence at 460 nm (blue) in HepG2 cell free culture (AID 720685). Also: % is scaled to controls: 0 for no effect and ±100 for the full control effect. The method, boiled down: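 Compound (23 nL) or DMSO pinned into cell-free MEM with 10% FBS; blue fluorescence read at 405/460 nm excitation/emission, expressed as auto-fluorescence equivalency to triamterene.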
Assay [21] can be described thus: qHTS assay to test for compound auto fluorescence at 535 nm (green) in HepG2 cell free culture (AID 720686). Also: % is scaled to controls: 0 for no effect and ±100 for the full control effect.
Assay [22] can be described thus: qHTS assay to test for compound auto fluorescence at 460 nm (blue) in HepG2 cells (AID 720687). Also: % is scaled to controls: 0 for no effect and ±100 for the full control effect. The method, boiled down: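 HepG2 cells in MEM with 10% FBS, attached overnight at 37 C, were exposed to compound or DMSO for 1 hr at 37 C, 5% CO2. Blue fluorescence was read at 405/460 nm, with triamterene as reference fluorophore.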
Assay [23] deals with Glucocorticoid receptor (Homo sapiens) (UniProt P04150). The experiment in a line: qHTS assay to identify small molecule agonists of the glucocorticoid receptor (GR) signaling pathway (AID 720691; active = well fitted activation curve with a large enough effect in the signal ratio in the repeat runs, not every such curve was filed as active; the % refers to the signal ratio; also: % is scaled to controls: 0 for no effect and ±100 for the full control effect). The method, boiled down: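 Fluorescence intensity from LiveBLAzer B/G FRET substrate (2 h, room temperature) reports beta-lactamase expression driven by the glucocorticoid response element in GR-bla HeLa cells after 18 h compound exposure at 37 C.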

Assay [24] has the same target. Kind of assay: qHTS assay to identify small molecule antagonists of the glucocorticoid receptor (GR) signaling pathway (AID 720692; active = well fitted inhibition curve with a large enough effect in the signal ratio in the repeat runs, not every such curve was filed as active; the % refers to the signal ratio; also: % is scaled to controls: 0 for no effect and ±100 for the full control effect). The procedure, abridged:
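HeLa GR-bla cells; cmpd + dex 5 nM final, 18 h 37 C; LiveBLAzer B/G FRET substrate 2 h RT; fluorescence intensity read. Antagonist mode, qHTS.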

Assay [25] can be described thus: qHTS assay to identify small molecule antagonists of the glucocorticoid receptor (GR) signaling pathway - cell viability counter screen (AID 720693). Also: % is scaled to controls: 0 for no effect and ±100 for the full control effect; nearly all actives have a fitted effect of over 55% in size.
Assay [26] is described as follows: qHTS assay for identifying genotoxic compounds that show differential cytotoxicity against isogenic chicken DT40 cell lines with known DNA damage response pathways - wild type cell line (AID 743012). Also: potency is read from the fitted curve at half-maximal effect; nearly all actives have a fitted effect of over 60% in size. The method, boiled down: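 Wild type DT40, 300 cells/well, ~0.5 h settle at 37 C/5% CO2; compounds in DMSO added by pintool; 40 h at 37 C/5% CO2; CellTiter-Glo, 30 min RT; luminescence.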

A short description of assay [27]: qHTS assay for identifying genotoxic compounds that show differential cytotoxicity against isogenic chicken DT40 cell lines with known DNA damage response pathways - Rev3 mutant cell line (AID 743014). Also: potency is read from the fitted curve at half-maximal effect; nearly all actives have a fitted effect of over 55% in size.
A short description of assay [28]: qHTS assay for identifying genotoxic compounds that show differential cytotoxicity against isogenic chicken DT40 cell lines with known DNA damage response pathways - Rad54/Ku70 mutant cell line (AID 743015). Also: potency is read from the fitted curve at half-maximal effect; nearly all actives have a fitted effect of over 60% in size.
A short description of assay [29]: qHTS assay to identify small molecule antagonists of the androgen receptor (AR) signaling pathway - cell viability counter screen (AID 743033; also: % is scaled to controls: 0 for no effect and ±100 for the full control effect; nearly all actives have a fitted effect of over 45% in size).
A short description of assay [30]: qHTS assay to identify small molecule antagonists of the thyroid receptor (TR) signaling pathway - cell viability counter screen (AID 743064). Also: % is scaled to controls: 0 for no effect and ±100 for the full control effect; nearly all actives have a fitted effect of over 50% in size. The procedure, abridged: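 Fluorescence from CellTiter-Fluor, added after 23.5 h exposure at 37 °C, reported viability of GH3.TRE-Luc cells co-treated with compound and 1 nM T3. Measured in the same wells as the luciferase TR readout.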

The test system of assay [31] is thyroid hormone receptor (rat, GH3 cells). The experiment in a line: qHTS assay to identify small molecule agonists of the thyroid receptor (TR) signaling pathway (AID 743066; calls by dose curve; also: % is scaled to controls: 0 for no effect and ±100 for the full control effect).
Assay [32] addresses Estrogen receptor (Homo sapiens) (UniProt P03372). Kind of assay: qHTS assay to identify small molecule antagonists of the estrogen receptor alpha (ER-alpha) signaling pathway (AID 743069; active = well fitted curve in the direction sought with a large enough effect in the signal ratio in the repeat runs, not every such curve was filed as active; the % refers to the signal ratio; also: % is scaled to controls: 0 for no effect and ±100 for the full control effect). The procedure, abridged:
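HEK293 ER-alpha-UAS-bla GripTite cells, held overnight in 2% charcoal-stripped FBS, 5,000 cells/well, preincubated 4 h, then compound plus 17beta-estradiol for 18 h at 37C. Beta-lactamase read by LiveBLAzer B/G FRET substrate, 2 h at room temperature.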

Assay [33] can be described thus: qHTS assay to identify small molecule antagonists of the estrogen receptor alpha (ER-alpha) signaling pathway - cell viability counter screen (AID 743074; calls by dose curve;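 also: HEK293 cells carrying ER-alpha-UAS-bla reporter stimulated with 17beta-estradiol; % is scaled to controls: 0 for no effect and ±100 for the full control effect; nearly all actives have a fitted effect of over 45% in size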).
Assay [34] addresses Estrogen receptor (Homo sapiens) (UniProt P03372). Kind of assay: qHTS assay to identify small molecule agonists of the estrogen receptor alpha (ER-alpha) signaling pathway (AID 743075; calls by dose curve).
The target is the same in assay [35]. Kind of assay: qHTS assay to identify small molecule agonists of the estrogen receptor alpha (ER-alpha) signaling pathway using the BG1 cell line (AID 743079).
A short description of assay [36]: qHTS assay to identify small molecule antagonists of the estrogen receptor alpha (ER-alpha) signaling pathway using the BG1 cell line (AID 743080; calls by dose curve). The procedure, abridged:
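Luciferase inhibition measured with ONE-Glo after 30 min at RT in BG1Luc4E2 cells given test compounds and 17beta-estradiol for 21.5 h at 37 C; CellTiter-Fluor viability read in the same wells beforehand.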

Assay [37] addresses Aromatase (Homo sapiens) (UniProt P11511). Kind of assay: qHTS assay to identify aromatase inhibitors (AID 743083).
Assay [38] can be described thus: qHTS assay to identify aromatase inhibitors - cell viability counter screen (AID 743084).
In assay [39] the target is Peroxisome proliferator-activated receptor gamma (Homo sapiens) (UniProt P37231). Kind of assay: qHTS assay to identify small molecule agonists of the peroxisome proliferator-activated receptor gamma (PPARg) signaling pathway (AID 743094; active = well fitted activation curve with a large enough effect in the signal ratio in the repeat runs, not every such curve was filed as active; the % refers to the signal ratio). The method, boiled down:
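Beta-lactamase FRET fluorescence was the read-out after a 1 h room-temperature substrate step, following 17 h compound treatment at 37C of HEK293H cells expressing a UAS-driven bla reporter responsive to PPARg.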

Chain of Estrogen receptor (Homo sapiens) (P03372 whole entry, looked up): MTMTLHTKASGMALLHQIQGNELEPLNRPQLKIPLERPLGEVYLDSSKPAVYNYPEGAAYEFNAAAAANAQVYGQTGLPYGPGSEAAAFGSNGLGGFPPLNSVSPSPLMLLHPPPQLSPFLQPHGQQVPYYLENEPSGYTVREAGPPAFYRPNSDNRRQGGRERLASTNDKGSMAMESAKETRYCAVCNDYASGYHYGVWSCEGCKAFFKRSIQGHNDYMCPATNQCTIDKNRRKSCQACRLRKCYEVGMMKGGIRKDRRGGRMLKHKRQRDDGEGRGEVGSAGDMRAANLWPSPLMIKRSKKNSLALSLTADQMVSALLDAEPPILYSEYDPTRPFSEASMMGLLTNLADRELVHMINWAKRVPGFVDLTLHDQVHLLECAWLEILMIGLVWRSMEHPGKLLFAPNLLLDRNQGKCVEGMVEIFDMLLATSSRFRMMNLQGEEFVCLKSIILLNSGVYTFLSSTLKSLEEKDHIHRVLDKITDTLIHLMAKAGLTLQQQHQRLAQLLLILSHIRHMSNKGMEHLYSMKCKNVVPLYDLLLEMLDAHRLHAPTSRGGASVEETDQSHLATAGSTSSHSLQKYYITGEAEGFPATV
Chain of Acetylcholinesterase (Homo sapiens) (P22303 whole entry, looked up): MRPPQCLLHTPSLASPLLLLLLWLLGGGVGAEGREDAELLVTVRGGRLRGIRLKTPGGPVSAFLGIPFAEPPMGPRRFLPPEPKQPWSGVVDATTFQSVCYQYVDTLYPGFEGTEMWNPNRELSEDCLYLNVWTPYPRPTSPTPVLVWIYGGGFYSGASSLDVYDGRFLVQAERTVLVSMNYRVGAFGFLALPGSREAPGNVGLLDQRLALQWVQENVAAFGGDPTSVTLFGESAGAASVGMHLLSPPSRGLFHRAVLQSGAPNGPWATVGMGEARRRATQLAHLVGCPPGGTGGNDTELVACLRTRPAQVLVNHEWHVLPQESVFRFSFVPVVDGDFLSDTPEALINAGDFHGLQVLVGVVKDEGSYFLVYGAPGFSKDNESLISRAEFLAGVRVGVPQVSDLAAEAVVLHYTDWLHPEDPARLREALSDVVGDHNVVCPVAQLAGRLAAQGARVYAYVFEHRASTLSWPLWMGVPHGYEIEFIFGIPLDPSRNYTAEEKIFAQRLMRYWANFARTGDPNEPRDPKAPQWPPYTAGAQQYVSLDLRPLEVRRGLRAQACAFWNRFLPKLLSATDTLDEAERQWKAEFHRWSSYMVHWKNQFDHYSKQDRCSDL
Chain of Glucocorticoid receptor (Homo sapiens) (P04150 whole entry, looked up): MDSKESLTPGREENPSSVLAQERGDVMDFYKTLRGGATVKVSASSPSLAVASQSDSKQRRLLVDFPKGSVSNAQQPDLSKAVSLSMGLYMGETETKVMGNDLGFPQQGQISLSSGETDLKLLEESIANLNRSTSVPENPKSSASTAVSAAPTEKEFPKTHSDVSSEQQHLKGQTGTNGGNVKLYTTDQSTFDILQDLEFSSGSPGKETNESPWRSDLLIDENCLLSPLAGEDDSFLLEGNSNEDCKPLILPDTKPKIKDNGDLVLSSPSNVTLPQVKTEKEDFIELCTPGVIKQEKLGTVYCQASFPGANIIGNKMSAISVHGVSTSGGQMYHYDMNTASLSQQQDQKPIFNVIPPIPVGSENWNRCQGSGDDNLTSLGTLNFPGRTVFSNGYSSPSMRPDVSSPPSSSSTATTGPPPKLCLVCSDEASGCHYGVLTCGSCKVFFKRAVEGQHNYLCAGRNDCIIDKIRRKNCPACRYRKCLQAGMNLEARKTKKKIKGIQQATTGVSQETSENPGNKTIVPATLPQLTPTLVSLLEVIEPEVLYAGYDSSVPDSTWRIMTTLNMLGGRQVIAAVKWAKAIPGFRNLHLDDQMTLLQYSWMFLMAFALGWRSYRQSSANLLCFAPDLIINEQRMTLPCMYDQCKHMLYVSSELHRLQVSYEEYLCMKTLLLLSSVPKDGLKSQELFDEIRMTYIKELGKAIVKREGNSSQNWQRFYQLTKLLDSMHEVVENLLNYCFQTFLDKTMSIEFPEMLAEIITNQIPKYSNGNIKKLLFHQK
Chain of Aryl hydrocarbon receptor (Homo sapiens) (P35869 whole entry, looked up): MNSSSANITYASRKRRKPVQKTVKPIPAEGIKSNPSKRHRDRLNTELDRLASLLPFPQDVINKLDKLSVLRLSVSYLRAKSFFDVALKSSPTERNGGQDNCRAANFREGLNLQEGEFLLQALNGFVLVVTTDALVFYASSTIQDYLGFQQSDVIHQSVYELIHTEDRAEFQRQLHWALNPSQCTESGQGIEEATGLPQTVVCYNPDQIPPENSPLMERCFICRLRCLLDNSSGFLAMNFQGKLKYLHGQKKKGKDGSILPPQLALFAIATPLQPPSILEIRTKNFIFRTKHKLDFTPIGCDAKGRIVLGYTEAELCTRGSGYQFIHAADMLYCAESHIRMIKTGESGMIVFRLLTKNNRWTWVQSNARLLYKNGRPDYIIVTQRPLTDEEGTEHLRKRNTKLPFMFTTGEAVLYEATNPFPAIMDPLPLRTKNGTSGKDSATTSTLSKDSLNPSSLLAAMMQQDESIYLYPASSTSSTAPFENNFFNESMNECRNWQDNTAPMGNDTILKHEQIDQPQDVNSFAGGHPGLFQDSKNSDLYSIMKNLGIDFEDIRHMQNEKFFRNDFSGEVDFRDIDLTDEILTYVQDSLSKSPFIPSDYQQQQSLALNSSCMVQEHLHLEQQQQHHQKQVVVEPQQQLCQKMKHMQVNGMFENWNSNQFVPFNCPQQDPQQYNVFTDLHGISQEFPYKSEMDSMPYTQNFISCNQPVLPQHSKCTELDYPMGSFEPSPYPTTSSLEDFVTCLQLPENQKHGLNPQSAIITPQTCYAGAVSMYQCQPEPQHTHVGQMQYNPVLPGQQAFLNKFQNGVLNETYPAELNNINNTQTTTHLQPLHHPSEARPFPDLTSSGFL
Chain of Aromatase (Homo sapiens) (P11511 whole entry, looked up): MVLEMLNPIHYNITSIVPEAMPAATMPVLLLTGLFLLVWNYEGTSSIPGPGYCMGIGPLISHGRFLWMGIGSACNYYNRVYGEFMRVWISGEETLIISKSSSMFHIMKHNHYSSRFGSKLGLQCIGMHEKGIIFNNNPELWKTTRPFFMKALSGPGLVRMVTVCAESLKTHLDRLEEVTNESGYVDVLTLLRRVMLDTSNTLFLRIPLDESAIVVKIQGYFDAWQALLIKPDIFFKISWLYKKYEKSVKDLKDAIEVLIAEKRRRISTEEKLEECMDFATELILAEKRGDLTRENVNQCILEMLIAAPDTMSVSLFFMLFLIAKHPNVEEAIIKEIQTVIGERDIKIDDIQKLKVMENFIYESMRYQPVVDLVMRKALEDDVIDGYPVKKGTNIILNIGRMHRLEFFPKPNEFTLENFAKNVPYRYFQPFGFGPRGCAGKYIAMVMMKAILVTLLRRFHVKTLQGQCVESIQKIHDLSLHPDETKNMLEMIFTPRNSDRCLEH
Chain of Peroxisome proliferator-activated receptor gamma (Homo sapiens) (P37231 whole entry, looked up): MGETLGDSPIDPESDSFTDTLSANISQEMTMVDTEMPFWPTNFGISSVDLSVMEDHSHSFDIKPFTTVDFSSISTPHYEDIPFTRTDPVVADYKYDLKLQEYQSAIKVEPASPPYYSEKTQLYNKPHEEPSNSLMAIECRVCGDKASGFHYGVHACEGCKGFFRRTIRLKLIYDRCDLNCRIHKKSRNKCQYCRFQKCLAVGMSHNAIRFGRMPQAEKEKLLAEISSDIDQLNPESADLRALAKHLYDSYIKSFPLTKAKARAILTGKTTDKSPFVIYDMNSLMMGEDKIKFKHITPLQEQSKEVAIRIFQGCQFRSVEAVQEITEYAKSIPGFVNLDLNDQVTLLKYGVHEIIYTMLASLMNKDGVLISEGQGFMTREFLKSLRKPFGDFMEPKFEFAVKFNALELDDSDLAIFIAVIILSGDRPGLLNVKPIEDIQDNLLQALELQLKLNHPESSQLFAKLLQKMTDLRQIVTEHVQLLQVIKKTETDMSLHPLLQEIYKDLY

As to `CCCC[P+](C)(CCCC)CCCC`, the Potency result in assay [1] and in [2] was “inactive” each time.
For the compound `C[C@@H]1O[C@@H]1P(=O)(O)O`, in assay [3], the outcome was inactive.
Take `C/C=C/C(=O)CC`: the figures for the activity change, negative = inhibition in assay [4] and in assay [2] were -7.93% [at 23.8 µM] and -3.23% [at 23.6 µM], respectively.
As for `CCC(=O)O[C@H]1[C@@H](N2CCCCC2)C[C@H]2[C@@H]3CC[C@H]4C[C@H](OC(C)=O)[C@@H](N5CCCCC5)C[C@]4(C)[C@H]3CC[C@@]21C`, the Potency result in [5], in assay [7], in [8], in [10], in assay [24] and in [25] was “inactive” in each case. The Potency entry in assay [29], in assay [30], in [33], in [34], in [35] and in [37] was “inactive” throughout. In addition, the result in assay [6], in assay [9], in [11], in [12], in assay [13] and in [14] was inactive. For the same compound, the compound was classed as inactive in assay [15], in assay [16], in assay [17], in assay [18], in [19] and in assay [20]. For the same compound, the result in assay [21], in [22], in [23], in [31], in assay [32] and in assay [36] was inactive. Also, the result in [38], in assay [3] and in [39] was inactive. The Potency is 2.37 µM (active) in assay [26], 3.35 µM (active) in [27] and 3.76 µM (active) in assay [28].
For `O=C1CCN(c2ccccc2)N1`, the Potency entry in [1] and in assay [2] was “inactive” throughout.
